SNCA viab count – cell viability loss counter-screen | HEK-293-SNCA-luc viability, GF-AFC fluorescence, 24 h | Potency, µM (top dose mostly 57.1 µM), without a hit: top-dose activity change, negative = cytotoxicity, most hits filed as cytotoxic | hit rate 0.12% among 150,000 | AID 1671193;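 also: potency is read from the fitted curve at half-maximal effect; 0% = DMSO-treated cells and -100% = medium-only wells without cells; nearly all actives have a fitted effect of over 30% in size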
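Cytotoxicity counterscreen: after 24 h compound treatment of genome-edited SNCA-luciferase HEK-293 cells, live-cell protease substrate GF-AFC read by fluorescence after 30 min; activity scaled between DMSO (0%) and medium-only (-100%), curves Hill-fitted.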
IP6K1 inhibitor – inhibitors of human IP6K1 | hit rate 0.81% among 140,000 | activity change, % (series mostly up to about 58 µM) | IP6K1 kinase, ADP-Glo luminescence, 2 h; active compounds read low | AID 1645851 | Q92551; in the data active = activity change below about -25%; also: % is scaled to controls: 0 for no effect and ±100 for the full control effect
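ADP-Glo luminescence measures ADP made by human IP6K1 during a 2 h RT reaction with ATP/IP6 (mix at 1.3 mM/130 uM); top library doses 57.5 and 19.1 uM final.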
SNCA expr inhib – SNCA gene expression inhibition; hit rate 0.17% among 140,000; AID 1671194; Potency, µM (doses to about 57.2 µM), inactives show at the highest dose activity change, negative = inhibition, actives largely listed as inhibitors; HEK-293 SNCA-luciferase knock-in, luminescence, 24 h;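 also: potency is read from the fitted curve at half-maximal effect; plate controls were DMSO cells for no effect and cell-free wells for full effect; nearly all actives have a fitted effect of over 45% in size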
KDM5B inh – blocks human KDM5B histone demethylase activity; Q9UGL1; AID 1347165; hit rate 2.6% among 220,000; KDM5B demethylase, FDH-coupled NADH fluorescence (FDH is formaldehyde dehydrogenase); Potency, µM (highest dose often 57.7 µM), usual class: inhibitors; also: potency is read from the fitted curve at half-maximal effect; 0% is about no effect; nearly all actives have a fitted effect of over 70% in size
Target sequence (Q9UGL1 whole entry, looked up): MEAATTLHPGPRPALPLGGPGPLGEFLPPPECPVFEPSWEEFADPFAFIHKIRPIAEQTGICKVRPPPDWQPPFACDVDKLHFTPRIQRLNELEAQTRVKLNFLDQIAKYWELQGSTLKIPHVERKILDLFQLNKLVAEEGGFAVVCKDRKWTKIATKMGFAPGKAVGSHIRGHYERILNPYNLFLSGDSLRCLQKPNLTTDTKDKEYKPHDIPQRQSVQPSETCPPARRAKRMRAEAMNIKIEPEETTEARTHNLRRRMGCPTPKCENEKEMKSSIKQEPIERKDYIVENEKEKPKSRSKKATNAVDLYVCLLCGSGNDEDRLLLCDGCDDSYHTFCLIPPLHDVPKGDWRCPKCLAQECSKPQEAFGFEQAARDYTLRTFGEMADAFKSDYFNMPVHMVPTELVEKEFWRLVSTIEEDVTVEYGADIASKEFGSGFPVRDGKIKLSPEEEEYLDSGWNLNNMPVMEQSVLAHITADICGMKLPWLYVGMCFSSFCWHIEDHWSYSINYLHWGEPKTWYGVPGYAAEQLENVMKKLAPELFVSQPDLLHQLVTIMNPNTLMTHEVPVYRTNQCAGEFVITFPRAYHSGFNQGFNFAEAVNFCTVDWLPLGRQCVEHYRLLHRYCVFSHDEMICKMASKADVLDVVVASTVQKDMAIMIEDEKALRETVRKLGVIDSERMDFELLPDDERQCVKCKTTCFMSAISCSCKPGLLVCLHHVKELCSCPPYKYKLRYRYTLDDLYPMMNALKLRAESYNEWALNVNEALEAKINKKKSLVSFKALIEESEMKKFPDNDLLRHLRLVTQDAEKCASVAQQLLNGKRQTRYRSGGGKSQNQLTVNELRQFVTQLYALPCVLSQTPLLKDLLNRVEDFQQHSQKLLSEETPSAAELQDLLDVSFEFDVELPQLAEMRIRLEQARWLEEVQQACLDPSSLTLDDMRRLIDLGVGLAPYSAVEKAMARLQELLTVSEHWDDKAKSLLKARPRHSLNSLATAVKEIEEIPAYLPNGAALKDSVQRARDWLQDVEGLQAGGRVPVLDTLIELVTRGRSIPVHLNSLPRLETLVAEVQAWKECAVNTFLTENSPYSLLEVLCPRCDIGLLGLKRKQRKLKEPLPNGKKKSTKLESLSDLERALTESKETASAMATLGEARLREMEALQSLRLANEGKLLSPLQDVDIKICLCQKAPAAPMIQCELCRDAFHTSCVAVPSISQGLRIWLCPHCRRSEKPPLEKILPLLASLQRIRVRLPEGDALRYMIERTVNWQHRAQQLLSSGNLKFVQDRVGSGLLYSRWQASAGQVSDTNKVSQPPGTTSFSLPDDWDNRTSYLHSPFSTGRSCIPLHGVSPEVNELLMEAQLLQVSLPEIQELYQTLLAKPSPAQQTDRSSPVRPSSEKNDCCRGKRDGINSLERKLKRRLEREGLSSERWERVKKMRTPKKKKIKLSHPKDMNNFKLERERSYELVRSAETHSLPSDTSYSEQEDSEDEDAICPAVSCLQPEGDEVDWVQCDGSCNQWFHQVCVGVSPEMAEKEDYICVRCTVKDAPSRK
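Inhibition is measured as reduced NADH fluorescence generation from FDH coupling to formaldehyde release. Truncated KDM5BΔAP at 200 nM final acts on H3K4me3 peptide (12.5 µM in substrate mix) in pH 7.5 HEPES buffer with Tween-20, 30 min, room temperature.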
* = called active by the depositor; i = inactive; ? = inconclusive; nt = no result given; [ ] = remark or other dose. This is a sample that favours compounds with a hit; in the whole collection about 3% have one here. Unless noted, calls follow the shape of the dose curve; as a rule, active = well fitted curve in the direction sought with a large enough effect; inconclusive = small, poorly fitted or top-dose-only effect, or another doubt; inactive = no such curve, though single readings can be large; an effect the other way counts as inactive or inconclusive.

SMILES | SNCA viab count | IP6K1 inhibitor | SNCA expr inhib | KDM5B inh
O=C(COc1ccc(F)cc1)N1CCC(N2C(=O)C3(CCCC3)C2c2ccccc2)CC1 (stereo unspecified) | -11.3% | -17.1 | -28.0% | nt
COc1ccc(OC)c(-c2nc(CN3CCCC(C(C)(C)O)C3)c(C)o2)c1 (stereo unspecified) | -0.7% | 42.7 | -2.6% | 20µM*
COc1cccc(CNC(=O)Cn2cccc2-c2nc(-c3ccc4c(c3)OCO4)no2)c1 | 0.0% | 20.6 | 3.8% | 28.2µM*
CN1CCCC2(CCN(C(=O)CCCOc3ccccc3)C2)C1=O (stereo unspecified) | 0.9% | 15.3 | 18.6% | i
CCc1nn(-c2ccc(OC)cc2)c(Oc2ccccc2F)c1CCC(=O)NCCOC | -2.6% | -5.3 | 1.0% | 25.1µM*
O=C(O)c1ccc(CN2Cc3[nH]cnc3C[C@H]2c2nc(-c3ccc(F)c(Cl)c3)no2)cc1 | 9.9% | -5.3 | 23.7% | 25.1µM*
CN(C)CCNC(=O)c1nc2nc(-c3ccccc3)c(-c3cccnc3)cc2n1C | -8.0%[87.6 µM] | 6.3 | ? | 20µM*
O=c1c2nc(-c3ccsc3)ccc2ncn1-c1ccc(F)cc1F | -10.0%[87.6 µM] | -4.1 | 18.1%[87.6 µM] | 35.5µM*
O=C(NCc1ccccn1)c1nc(-c2cccnc2)c2ccccn12 | 3.9%[87.6 µM] | 3.3 | 17.0%[87.6 µM] | i
Cc1nn(-c2ccccc2)c2c1C(C(C)C)N(C1CCN([S+](=O)([O-])c3cccc(C(F)(F)F)c3)C1)C2=O (stereo unspecified) | nt | 8.1 | nt | nt
O=C1CC(c2ccccc2)N(C(=O)CNC(=O)c2ccc3cc[nH]c3c2)CCCCCN1 (stereo unspecified) | -6.7% | -6.5 | 22.0% | 25.1µM*
O=C1CC(c2ccccc2)N(C(=O)C2CC2)CCCN(C(=O)c2cc3ccccc3[nH]2)CCN1 (stereo unspecified) | -2.4% | 22.1 | 39.0% | ?
Cn1ncc2c(C(=O)NCc3cccnc3)cc(-c3cccc(F)c3)nc21 | nt | 3.2 | nt | nt
O=C(c1cc(-c2cc(Cl)cc(Cl)c2)c2cccn2n1)N1CCOCC1 | -17.7% | -5.0 | -25.5% | nt
CC1CCCN(C(=O)c2cc3ccc4cccnc4c3[nH]2)C1 (stereo unspecified) | ? | -5.2 | 2.24µM* | i
O=C(NCc1cccs1)C1CCCN(Cc2cccc(-c3ccc(F)cc3F)c2)C1 (stereo unspecified) | -9.7% | -3.9 | ? | nt
O=C(c1cn2cc(-c3ccccc3)sc2n1)N1CCOCC1 | 1.3%[87.6 µM] | -17.7 | -89.4%[87.6 µM] | nt
CNC(=O)CCn1ncc2cc(OCc3ccccc3-c3ccc(F)cc3C)ccc21 | -15.8%[87.6 µM] | 8.2 | ? | ?
N#C/C(=C1\Nc2ccccc2S1)c1ccnc(NCCc2cccnc2)n1 | -39.6% | -7.2 | nt | nt
Cc1cccc(OCCc2noc(C3CCCCN3C(=O)Nc3ccccc3)n2)c1 (stereo unspecified) | 6.6% | 7.0 | -12.2% | nt
COc1ccc(-c2noc([C@@H]3CCCN3C(=O)Cc3ccccc3C)n2)cc1OC | -15.6% | 3.6 | 5.9% | 28.2µM*
c1ccc(CN(Cc2ccccn2)[C@@H]2C[C@@H]3CO[C@H](c4ccccc4)C[C@@H]3C2)cc1 | nt | 9.5 | nt | nt
Cn1cnc2ccc(-c3ccsc3)nc2c1=O | -9.0%[87.6 µM] | -2.0 | 11.7%[87.6 µM] | 35.5µM*
COc1ccccc1-c1cc(C(=O)N2CCCC2)nc2c1cnn2C | -0.3% | -11.6 | 6.6% | 79.4µM*
CC1(C(=O)NC2CCOCC2)CCCc2cnc(NCc3ccccc3)nc21 (stereo unspecified) | -7.1%[87.6 µM] | 8.5 | -26.5%[87.6 µM] | 39.8µM*
SMILES | SNCA viab count | IP6K1 inhibitor | SNCA expr inhib | KDM5B inh
O=C1c2cnc(-c3cc4ccccc4o3)nc2OCCN1c1ccccc1 | -5.9%[87.6 µM] | -16.6 | ? | 22.4µM*
COCCNC(=O)c1ccc2c(c1)N(C)C(CC(=O)Nc1cccnc1)CO2 (stereo unspecified) | -1.4% | -3.8 | 3.3% | ?
COc1ccc(-c2ccccc2C(=O)NCCCOC(C)C)nn1 | nt | 9.3 | nt | nt
O=C(c1cc2ccc3cccnc3c2[nH]1)N1CCCCC1 | -2.3% | -17.0 | ? | i
CCOc1ccc(-c2cc3n(n2)CCCN(C(=O)Cn2cnc4c2c(=O)n(C)c(=O)n4C)C3)cc1 | -2.8% | -5.4 | 23.9% | nt
COc1ccccc1-c1nc2nccc(-c3ccc(Cl)cc3)n2n1 | -11.3% | 5.4 | 14.8% | 31.6µM*
Cc1cc(C)n(CC(=O)N[C@@H]2CN(c3ncccn3)C[C@H]2CN(C)C)n1 | 10.9% | 24.2 | 1.6% | 28.2µM*
COc1ccc(-c2noc([C@@H]3CCCN3C(=O)Cc3ccc(C)cc3)n2)cc1OC | ? | 0.0 | 3.6% | 31.6µM*
COC(=O)[C@@H]1Cc2c([nH]c3ccccc23)[C@H]2C[C@@H](NCCCn3ccnc3)C[C@@H](c3ccc(F)cc3)N21 | -24.8% | -12.7 | -2.2% | 12.6µM*
COc1nccnc1NC1CCN(C(=O)Cc2ccsc2)CC1 | -16.4% | -2.3 | -3.5% | 31.6µM*
CNC(=O)c1cc(-c2cccnc2)cc2c1OCCN2Cc1cccnc1 | -1.0%[87.6 µM] | -24.9 | 3.0%[87.6 µM] | i
COC(=O)CC1C(=O)NCCN1C(=O)c1n[nH]c2c1CCCC2 (stereo unspecified) | -10.3% | -8.1 | 0.7% | i
Cc1ccc(C)c(NC(=O)Cn2ccn3nc(-c4ccc(F)cc4)c(CO)c3c2=O)c1 | 0.5% | -0.4 | -11.6% | 17.8µM*
OCCc1cnc2c(-c3nc(-c4cccnn4)no3)cnn2c1 | -29.4% | 27.0 | 11.5% | 25.1µM*
Cc1ccc(-c2cc3c(=O)n(CCNC(=O)c4ccc5ccccc5n4)ccn3n2)cc1C | -3.2% | -4.8 | 67.2% | ?
O=C([C@@H]1CCCN1Cc1cc(=O)c2cc(F)ccc2[nH]1)N1CCCCC1 | 3.6% | 8.7 | -7.5% | 28.2µM*
Cc1ccccc1OCc1ccc(-c2nc(C#N)c(N3CCN(c4ccccc4)CC3)o2)o1 | 10.0% | 1.4 | ? | ?
O=C(c1cccc(F)c1)N1CCCC(Cc2noc(-c3ccccc3)n2)C1 (stereo unspecified) | 3.55µM* | 6.0 | ? | i
CC(C)NC(=O)NC1CCN(Cc2cccc(-c3ccc(F)c(F)c3)c2)CC1 | nt | 17.8 | nt | nt
CCc1cccc2c(C(CC(=O)NCc3ccco3)c3ccc(C)cc3)c[nH]c12 (stereo unspecified) | 8.1% | -13.9 | 11.6% | 28.2µM*
O=C1c2cc(N3CCOCC3)nc(-c3cnc4[nH]ccc4c3)c2CN1CC1CC1 | -15.5%[87.6 µM] | -19.9 | 9.6%[87.6 µM] | 12.6µM*
COc1ccc(F)cc1-c1ccc(CN2CCC(NC(=O)c3ccc(F)cc3)C2)cc1 (stereo unspecified) | nt | -9.1 | nt | nt
COc1nccnc1NC1CCN(C(=O)c2ccccc2C)CC1 | -6.3% | -3.6 | -17.2% | 28.2µM*
CC(C)c1nc(CNC(=O)c2ccc(N3CCCC(C(N)=O)C3)nc2)no1 (stereo unspecified) | 6.2% | 8.0 | -2.3% | i
CN(C)C[C@@H]1CN(C2CCOCC2)C[C@H]1NC(=O)c1n[nH]c2ccccc12 | 26.8% | 4.5 | 32.1% | 22.4µM*
SMILES | SNCA viab count | IP6K1 inhibitor | SNCA expr inhib | KDM5B inh
Cn1ncc2c(C(=O)N3CCN(c4ncccn4)CC3)cc(-c3ccccc3F)nc21 | nt | 2.0 | nt | nt
COc1ccc(NC(=O)Cn2cccc2-c2nc(-c3ccccc3)no2)cc1 | -8.1% | 6.5 | 8.1% | i
O=C1NC2(CCN(CC3CCCCC3)CC2)COc2ccccc21 | -5.9%[87.6 µM] | 14.3 | 0.6%[87.6 µM] | ?
Cn1c(=O)c2ccnn2c2ccc(C(=O)NCC3CCN(Cc4cccc(F)c4)CC3)cc21 | -11.3% | 6.9 | 14.6% | 28.2µM*
C=CCNC(=O)c1ccnc2[nH]ccc12 | -0.8%[87.6 µM] | 28.7 | -14.4%[87.6 µM] | 126µM*
COc1cccc(NC(=O)c2ccc3c(c2)NC(C)(CNc2ccccc2)CO3)c1 (stereo unspecified) | ? | 22.9 | ? | 12.6µM*
